The panel holds about 83,000 compounds, 20% with a hit somewhere; the sample as a whole holds those more often.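 Step 1: grow cells in 96-well plates. Step 2: add test compound at a single concentration. Step 3: incubate 48 h. Step 4: record percent growth.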 Calls of active or inactive are those of the source. The calls were made as follows: active = growth percent below 10; inactive = the rest.
Legend:
Assay in all cases: NCI-60 one-dose screen, 48 h (100 = growth as untreated, 0 = no growth, -100 = all killed)
Details in all cases: 10 µM unless noted
SK-MEL-2 melanoma = test system: SK-MEL-2 melanoma
EKVX NSCLC = test system: EKVX NSCLC
SN12C renal = test system: SN12C renal
UO-31 renal = test system: UO-31 renal
TK-10 renal = test system: TK-10 renal
ACHN renal = test system: ACHN renal
CAKI-1 renal = test system: CAKI-1 renal
A498 renal = test system: A498 renal
CCRF-CEM leukemia = test system: CCRF-CEM leukemia
MOLT-4 leukemia = test system: MOLT-4 leukemia
SR leukemia = test system: SR leukemia
RPMI-8226 leukemia = test system: RPMI-8226 leukemia
OVCAR-8 ovarian = test system: OVCAR-8 ovarian
OVCAR-5 ovarian = test system: OVCAR-5 ovarian
OVCAR-4 ovarian = test system: OVCAR-4 ovarian
SK-OV-3 ovarian = test system: SK-OV-3 ovarian
IGROV1 ovarian = test system: IGROV1 ovarian
HS 578T breast = test system: HS 578T breast
NCI/ADR-RES ovarian = test system: NCI/ADR-RES ovarian
OVCAR-3 ovarian = test system: OVCAR-3 ovarian

Measured: growth

O=C1[C@@H]2Cc3c([nH]c4ccccc34)[C@@H](c3ccc(Cl)cc3)N2C(=O)CN1C1CCN(Cc2c(F)cccc2F)CC1
active: MOLT-4 leukemia 8.27% | SR leukemia -4.42%
inactive: SK-MEL-2 melanoma 67.6% | EKVX NSCLC 40.1% | SN12C renal 38.5% | UO-31 renal 24.2% | TK-10 renal 52.5% | ACHN renal 28% | CAKI-1 renal 24.6% | A498 renal 60% | CCRF-CEM leukemia 19.8% | RPMI-8226 leukemia 12.5% | OVCAR-8 ovarian 43.7% | OVCAR-5 ovarian 59.4% | OVCAR-4 ovarian 44.8% | SK-OV-3 ovarian 68.5% | IGROV1 ovarian 25.6% | HS 578T breast 53.8% | NCI/ADR-RES ovarian 42.5%

CC(=O)c1cc(C(=O)N2c3ccccc3Sc3ccccc32)n2c1ccc1ccccc12
inactive: SK-MEL-2 melanoma 38.3% | EKVX NSCLC 78.4% | SN12C renal 86.7% | UO-31 renal 64.6% | TK-10 renal 107% | ACHN renal 50.1% | CAKI-1 renal 46.8% | A498 renal 30.1% | CCRF-CEM leukemia 35.9% | MOLT-4 leukemia 54.7% | SR leukemia 11% | RPMI-8226 leukemia 48.3% | OVCAR-8 ovarian 71.5% | OVCAR-5 ovarian 86.6% | OVCAR-4 ovarian 78.1% | SK-OV-3 ovarian 59.8% | IGROV1 ovarian 52.7% | HS 578T breast 55.1% | NCI/ADR-RES ovarian 35.9%

CN1CCN(Cc2ccc(NC(=O)c3cncc(C#Cc4cnc5ccc(O[C@@H]6CCOC6)nn45)c3)cc2C(F)(F)F)CC1
active: SK-MEL-2 melanoma -78.3% | EKVX NSCLC -85.8% | SN12C renal -77.4% | UO-31 renal -91.8% | TK-10 renal -83.5% | ACHN renal -100% | CAKI-1 renal -96.8% | A498 renal -94.7% | CCRF-CEM leukemia -15.8% | MOLT-4 leukemia -26% | SR leukemia -29.7% | RPMI-8226 leukemia -24.1% | OVCAR-8 ovarian -60.1% | OVCAR-5 ovarian -66% | OVCAR-4 ovarian -73.7% | SK-OV-3 ovarian -67.8% | IGROV1 ovarian -51.9% | HS 578T breast -46.9% | NCI/ADR-RES ovarian -34.5%

CCc1cc(OC(=O)N2CCC(N3CCCCC3)CC2)ccc1Nc1cc(-c2ccc(-n3cccn3)cc2)[nH]n1
active: CCRF-CEM leukemia 7.95% | SR leukemia -9.25%
inactive: SK-MEL-2 melanoma 95.9% | EKVX NSCLC 97% | SN12C renal 77.7% | UO-31 renal 46% | TK-10 renal 95.7% | ACHN renal 42.9% | CAKI-1 renal 48.4% | A498 renal 71.3% | MOLT-4 leukemia 18.9% | RPMI-8226 leukemia 20.9% | OVCAR-8 ovarian 86.2% | OVCAR-5 ovarian 87.4% | OVCAR-4 ovarian 85.3% | SK-OV-3 ovarian 85.9% | IGROV1 ovarian 56.9% | HS 578T breast 66.8% | NCI/ADR-RES ovarian 82.5%

CS(=O)(=O)c1nccc(-c2c(-c3cccc(OCc4ccc(Cl)c(C(F)(F)F)c4)c3)nc3sccn23)n1
active: UO-31 renal 0.98% | MOLT-4 leukemia 9.69% | SR leukemia 9.33% | RPMI-8226 leukemia -16.8%
inactive: SK-MEL-2 melanoma 107% | EKVX NSCLC 78.9% | SN12C renal 74.7% | TK-10 renal 112% | ACHN renal 71.9% | CAKI-1 renal 73.7% | A498 renal 98.3% | CCRF-CEM leukemia 13.2% | OVCAR-8 ovarian 99.3% | OVCAR-5 ovarian 101% | OVCAR-4 ovarian 71.9% | SK-OV-3 ovarian 104% | IGROV1 ovarian 34.1% | HS 578T breast 41.1% | NCI/ADR-RES ovarian 98.2%

CCCCCCCCCCCC(=O)NC(C)(C)C(=O)N1CCCC1C(=O)NC(C)(C)C(=O)NC(C)(C)C(=O)N1CCCC1C(=O)NC(C)(C)C(=O)NC(C)(C)C(=O)N1CCCC1C(=O)NC(C)C(=O)NCCC(=O)NC(C)C(=O)NC(C)(C)C(=O)NC(C)(C)C(=O)NC(C)(C)C(=O)NCCC(=O)NC(C)(C)C(=O)NC(C)(C)C(=O)NC(C)(C)C(=O)NC(C)C(=O)NCCC(=O)O (configuration not stated)
active: SK-MEL-2 melanoma -96.2% | EKVX NSCLC -88.5% | SN12C renal -94% | UO-31 renal -99.7% | TK-10 renal -97.1% | ACHN renal -100% | CAKI-1 renal -94.2% | A498 renal -98.5% | CCRF-CEM leukemia -55.6% | MOLT-4 leukemia -67.9% | SR leukemia -61.5% | RPMI-8226 leukemia -54.4% | OVCAR-8 ovarian -93.4% | OVCAR-5 ovarian -95.4% | OVCAR-4 ovarian -94.5% | SK-OV-3 ovarian -96.9% | IGROV1 ovarian -93.8% | HS 578T breast -69.8% | NCI/ADR-RES ovarian -80.9%

O=S(=O)(Oc1ccc(-c2cn3ccoc3n2)cc1)c1cccc(C(F)(F)F)c1
inactive: SK-MEL-2 melanoma 104% | EKVX NSCLC 102% | SN12C renal 96.2% | UO-31 renal 93.1% | TK-10 renal 85.4% | ACHN renal 102% | CAKI-1 renal 86.9% | A498 renal 88.8% | CCRF-CEM leukemia 106% | MOLT-4 leukemia 103% | SR leukemia 100% | RPMI-8226 leukemia 94.4% | OVCAR-8 ovarian 101% | OVCAR-5 ovarian 103% | OVCAR-4 ovarian 102% | SK-OV-3 ovarian 117% | IGROV1 ovarian 106% | HS 578T breast 98.6% | NCI/ADR-RES ovarian 106%

CCCCSC1=C(Cl)CN(c2ccccc2)C1=O
inactive: SK-MEL-2 melanoma 121% | EKVX NSCLC 97.8% | SN12C renal 94.6% | UO-31 renal 92.2% | TK-10 renal 134% | ACHN renal 106% | CAKI-1 renal 94% | A498 renal 108% | CCRF-CEM leukemia 117% | MOLT-4 leukemia 105% | SR leukemia 71.5% | RPMI-8226 leukemia 78% | OVCAR-8 ovarian 102% | OVCAR-5 ovarian 98.8% | OVCAR-4 ovarian 107% | SK-OV-3 ovarian 105% | IGROV1 ovarian 106% | HS 578T breast 98.6% | NCI/ADR-RES ovarian 103%

NC(=O)c1ncn2c(=O)n(CCF)nnc12
inactive: EKVX NSCLC 92.5% | SN12C renal 85.5% | UO-31 renal 41% | TK-10 renal 44.3% | ACHN renal 62.2% | CAKI-1 renal 34% | A498 renal 101% | CCRF-CEM leukemia 28.5% | MOLT-4 leukemia 29.9% | SR leukemia 35.3% | RPMI-8226 leukemia 44% | OVCAR-8 ovarian 38.3% | OVCAR-5 ovarian 85.1% | OVCAR-4 ovarian 58% | SK-OV-3 ovarian 17.3% | IGROV1 ovarian 70.3% | HS 578T breast 103% | NCI/ADR-RES ovarian 50.6%
active: SK-MEL-2 melanoma -6.14%

Cc1nc(/N=C(N)/N=C(\N)c2cccc(Br)c2)sc1C
inactive: SK-MEL-2 melanoma 64% | EKVX NSCLC 60.2% | SN12C renal 47.3% | UO-31 renal 52.5% | TK-10 renal 83.3% | ACHN renal 49.9% | CAKI-1 renal 48.6% | A498 renal 43.5% | CCRF-CEM leukemia 34% | MOLT-4 leukemia 39.7% | SR leukemia 35.6% | RPMI-8226 leukemia 55.1% | OVCAR-8 ovarian 58.2% | OVCAR-5 ovarian 71.1% | OVCAR-4 ovarian 87.3% | SK-OV-3 ovarian 67.8% | IGROV1 ovarian 52.3% | OVCAR-3 ovarian 47.2% | HS 578T breast 73.1% | NCI/ADR-RES ovarian 36.1%

COc1cccc(N2CCN(C3=C(Cl)C(=O)c4ncccc4C3=O)CC2)c1
active: ACHN renal -23.8% | CCRF-CEM leukemia 10% | SR leukemia 4.42%
inactive: SK-MEL-2 melanoma 98.4% | EKVX NSCLC 102% | SN12C renal 95.8% | UO-31 renal 38% | TK-10 renal 126% | CAKI-1 renal 57.8% | A498 renal 104% | MOLT-4 leukemia 18.2% | RPMI-8226 leukemia 55.8% | OVCAR-8 ovarian 82.8% | OVCAR-5 ovarian 124% | OVCAR-4 ovarian 80.5% | SK-OV-3 ovarian 93.8% | IGROV1 ovarian 80.8% | HS 578T breast 84.4% | NCI/ADR-RES ovarian 81.9%

C/C(=N/N)c1nnn(-c2ccc(Br)cc2)c1C
inactive: SK-MEL-2 melanoma 112% | EKVX NSCLC 99.5% | SN12C renal 91% | UO-31 renal 79.7% | TK-10 renal 98.1% | ACHN renal 101% | CAKI-1 renal 91.6% | A498 renal 93.3% | CCRF-CEM leukemia 109% | MOLT-4 leukemia 93.6% | SR leukemia 96% | RPMI-8226 leukemia 105% | OVCAR-8 ovarian 102% | OVCAR-5 ovarian 93.2% | OVCAR-4 ovarian 110% | SK-OV-3 ovarian 109% | IGROV1 ovarian 95.1% | HS 578T breast 102% | NCI/ADR-RES ovarian 104%

CC1=C(C)C(=O)C(Nc2ccc3c(c2)OCCO3)=C(Br)C1=O
inactive: SK-MEL-2 melanoma 114% | EKVX NSCLC 73.7% | SN12C renal 99.7% | UO-31 renal 95.8% | TK-10 renal 135% | ACHN renal 101% | CAKI-1 renal 102% | A498 renal 103% | CCRF-CEM leukemia 13.2% | SR leukemia 77.6% | RPMI-8226 leukemia 100% | OVCAR-8 ovarian 100% | OVCAR-5 ovarian 108% | OVCAR-4 ovarian 66.8% | SK-OV-3 ovarian 93.9% | IGROV1 ovarian 102% | OVCAR-3 ovarian 109% | HS 578T breast 97.3% | NCI/ADR-RES ovarian 97.3%
active: MOLT-4 leukemia -7.79%

c1ccc(-c2cn3c(-c4c[nH]c5ccccc45)csc3n2)cc1
inactive: SK-MEL-2 melanoma 77.4% | EKVX NSCLC 72% | SN12C renal 53.6% | UO-31 renal 73% | TK-10 renal 148% | ACHN renal 91.8% | CAKI-1 renal 77.9% | A498 renal 79.3% | CCRF-CEM leukemia 53% | MOLT-4 leukemia 66.9% | SR leukemia 61.7% | RPMI-8226 leukemia 31.2% | OVCAR-8 ovarian 65.5% | OVCAR-5 ovarian 87.8% | OVCAR-4 ovarian 61.9% | SK-OV-3 ovarian 87.3% | IGROV1 ovarian 62.2% | HS 578T breast 68.9% | NCI/ADR-RES ovarian 91.8%

Cc1csc(/N=C(N)/N=C(\N)c2cccs2)n1
inactive: SK-MEL-2 melanoma 106% | EKVX NSCLC 94.2% | SN12C renal 110% | UO-31 renal 81.5% | TK-10 renal 174% | ACHN renal 107% | CAKI-1 renal 85.1% | A498 renal 120% | CCRF-CEM leukemia 110% | MOLT-4 leukemia 106% | SR leukemia 99% | RPMI-8226 leukemia 101% | OVCAR-8 ovarian 101% | OVCAR-5 ovarian 115% | OVCAR-4 ovarian 105% | SK-OV-3 ovarian 92.3% | IGROV1 ovarian 101% | HS 578T breast 107% | NCI/ADR-RES ovarian 108%

From PubChem BioAssay (NCI)
